Screening results from PubChem.
This is a sample that favours compounds with a hit; in the whole collection about 0.58% have one here.
IL2 activator: qHTS of IL-2 Activators | activation, % (series mostly up to about 46 µM) | 360,000 tested, 0.065% active | AID 652025, 2013 | IL-2 activation reporter assay, cell-based qHTS; stimulated with anti-CD3/CD4/CD28 beads; in transgenic mouse T cells; in the data active means activation above about 50%; inconclusive means mostly about 30% to 49%; further: 0% is about no effect
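Unstimulated transgenic mouse T cells, 750 per well, received compound and, after 60 minutes, anti-CD3/anti-CD4 bead plus anti-CD28 stimulation. EGFP and DsRed were quantified after 18 hours.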
Epigenetic reg: Quantitative High-Throughput Screen for Regulators of Epigenetic Control; murine LDR cells, GFP reporter derepression, 30 h; Potency, µM (highest dose often 53.9 µM), without a hit: top-dose GFP activation, usual class: activators; 280,000 tested, 0.2% active; further: potency means the concentration at half of the fitted maximal effect; % of control where 0% means no effect; nearly all actives have a fitted effect of over 60% in size
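Murine LDR cells carrying a silenced, genomically integrated CMV-driven GFP reporter were exposed to compound for 30 hours at 37 C. After PBS washes, GFP-positive cells (20–120 um objects) were counted by laser-scanning microplate cytometry.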
PKM2 act: qHTS Assay for Activators of Human Muscle isoform 2 Pyruvate Kinase; 260,000 tested, 0.34% active; purified PKM2, Kinase-Glo ATP luminescence, activation; response scale: 0% is enzyme alone, no compound; Potency, µM (doses to about 57.5 µM), without a hit: at the top dose activation, actives largely listed as activators; Pyruvate kinase PKM (Homo sapiens), P14618; further: potency means the concentration at half of the fitted maximal effect; on the % scale 0 is the no-effect control and ±100 the full control effect; nearly all actives have a fitted effect of over 55% in size
Target sequence (P14618 whole entry, looked up, canonical isoform): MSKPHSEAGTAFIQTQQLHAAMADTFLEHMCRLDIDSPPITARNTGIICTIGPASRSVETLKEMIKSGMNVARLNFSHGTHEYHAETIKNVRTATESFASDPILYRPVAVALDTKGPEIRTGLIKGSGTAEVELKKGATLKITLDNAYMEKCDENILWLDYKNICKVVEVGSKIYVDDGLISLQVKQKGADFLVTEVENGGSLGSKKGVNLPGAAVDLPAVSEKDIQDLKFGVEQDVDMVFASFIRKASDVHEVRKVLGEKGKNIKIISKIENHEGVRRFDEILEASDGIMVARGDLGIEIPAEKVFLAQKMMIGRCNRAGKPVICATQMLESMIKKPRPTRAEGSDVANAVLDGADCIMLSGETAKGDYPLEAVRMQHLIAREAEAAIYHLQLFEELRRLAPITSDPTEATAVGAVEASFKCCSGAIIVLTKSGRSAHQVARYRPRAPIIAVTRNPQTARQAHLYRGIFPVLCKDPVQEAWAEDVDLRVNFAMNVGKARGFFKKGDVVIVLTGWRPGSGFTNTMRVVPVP
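Kinase-Glo luminescence reports ATP generated from ADP (0.1 mM) and PEP (0.5 mM) by purified hPK-M2 after 1 h at room temperature, pH 7.2 imidazole buffer; intermediate enzyme activity allows detecting inhibitors and activators.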
B2AR arrestin: qHTS assay of beta-arrestin-biased ligands of beta2-adrenergic receptor; Beta-2 adrenergic receptor (Homo sapiens), P07550; beta-arrestin recruitment to beta2AR, cell-based reporter; Potency, µM (doses to about 46.1 µM), for inactives: at the highest dose activation, actives largely listed as activators; 330,000 tested, 0.02% active; AID 492947, 2010;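 further: potency means the concentration at half of the fitted maximal effect; 0% = DMSO controls and full agonism = EC100 isoproterenol or metaproterenol; nearly all actives have a fitted effect of over 65% in size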
PINK1 expr mod: A Quantitative High throughput Screen to Identify Chemical Modulators of PINK1 Expression. Potency, µM (titrated, usually from 76.6 µM), for the others: top-dose activation (PINK1 increase), hits mostly activators. PINK1 immunofluorescence, high-content cytometry, 24 h. 410,000 tested, 0.2% active. AID 624263, 2012; active means well fitted activation curve with a large enough effect; inconclusive means small, poorly fitted or top-dose-only effect; cell line not stated here; further: potency means the concentration at half of the fitted maximal effect; % of control where 0% means no effect; nearly all actives have a fitted effect of over 65% in size
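PINK1 protein, normally rapidly degraded, was detected by immunofluorescence after 24 hour compound treatment of a stable cell line. Titration data (5 concentrations) came from laser-scanning cytometry, with CCCP-treated wells as controls.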
Parental c127i: Parental Cell Counter Screen Assay for Epigenetic Modulators: Hit Validation. mouse c127i parental cells, fluorescent cell count, 30 h. AID 493065, 2011. Potency, µM, for the others: top-dose fluorescent cell count, usual class: activators. 60 tested, 20% active. shares compounds with Epigenetic reg
HCC4017 viab: HCC4017 Cell Viability Secondary Assay for qHTS Assay for Epigenetic Modulators | shares compounds with Epigenetic reg | HCC4017 NSCLC viability, CellTiter-Glo ATP luminescence, 72 h | Potency, µM (doses to about 46.1 µM), without a hit: at the top dose activity change, negative = cytotoxicity, hits mostly cytotoxic | 45 tested, 30% active
H358 tox: H358 Cell Viability Secondary Assay for qHTS Assay for Epigenetic Modulators: Round 2; H358 NSCLC viability, ATP luminescence, 72 h; 45 tested, 30% active; shares compounds with Epigenetic reg; Potency, µM (top dose mostly 46.1 µM), for inactives: at the top dose activity change, negative = viability loss, usual class: cytotoxic
* = called active by the depositor. Unless noted, the call rests on the fitted dose curve; in most records, active means well fitted curve in the direction sought with a large enough effect; inconclusive means small, poorly fitted or top-dose-only effect, or another doubt; inactive means no such curve, though single readings can be large; an effect the other way counts as inactive or inconclusive.

What do the screens show for `CCN(CC)c1ccc2c(c1)oc(=O)c1c(Cl)cc(=O)oc12`?
IL2 activator: -0.6; Epigenetic reg: 8.91µM*; PKM2 act: -0.7%; B2AR arrestin: 3.6%; PINK1 expr mod: 0.3%; Parental c127i: 31.6µM*

How did O=[N+]([O-])c1ccc(Cl)c(Cl)c1Cl do in these assays?
IL2 activator: -0.3; B2AR arrestin: 0.3%; PINK1 expr mod: -0.1%

Results for COc1cc2c(cc1OC)[C@@H]1C(=O)c3ccc4c(c3OC1CO2)CC(C(C)C)O4 (stereo partly drawn) ?
Epigenetic reg: -1.0%; PINK1 expr mod: 7.9%

Results for Oc1ccc(-c2cccnc2)cc1CNC1CN2CCC1CC2 (stereo not drawn) ?
PINK1 expr mod: 0.0%

Results for Cc1ccc(-n2c(O)c(C=Nc3ccccc3N)c(=O)[nH]c2=O)cc1C ?
IL2 activator: 1.9; Epigenetic reg: -1.6%; PKM2 act: -5.8%; B2AR arrestin: 0.3%; PINK1 expr mod: 2.0%

Results for C[C@H]1C[C@@H](C)C(=O)[C@@H]([C@H](O)CC2CC(=O)NC(=O)C2)C1 ?
IL2 activator: -0.3; Epigenetic reg: inconclusive; PKM2 act: -0.6%; B2AR arrestin: -0.5%; PINK1 expr mod: -1.1%; Parental c127i: 3.0%

What do the screens show for `COc1ccc(OC)c(N2C(=O)NC(=O)/C(=C\c3ccc([N+](=O)[O-])s3)C2=O)c1`?
IL2 activator: -4.1; Epigenetic reg: inconclusive; PKM2 act: 3.4%; B2AR arrestin: 0.2%; PINK1 expr mod: 6.1%; Parental c127i: 6.0%; HCC4017 viab: -9.2%; H358 tox: -26.1%

What do the screens show for `Cc1c(NS(=O)(=O)c2ccccc2)ccc([N+](=O)[O-])c1Cl`?
IL2 activator: -0.4; PINK1 expr mod: 15.8µM*

What do the screens show for `CNNC`?
Epigenetic reg: -0.9%; PINK1 expr mod: 0.7%

How did O=c1[nH]c(=O)n(-c2ccc(F)cc2)c(O)c1C=Nc1ccccc1N1CCCC1 do in these assays?
IL2 activator: 3.1; Epigenetic reg: 7.3%; PKM2 act: 6.1%; B2AR arrestin: 3.5%; PINK1 expr mod: 35.5µM*

How did CC(=O)O[C@@H]1C[C@@]2(C)C(c3ccoc3)C[C@H]3O[C@]32[C@]2(C)C(=O)C(O)=C3C(C)(C)C(=O)C=C[C@]3(C)C12 (stereo partly drawn) do in these assays?
Epigenetic reg: 2.0%

How did OC[C@H]1O[C@@H](n2cnc3cc(Cl)c(Cl)cc32)[C@H](O)[C@H]1O do in these assays?
Epigenetic reg: 0.0%

How did COc1ccc(N=Cc2c(O)n(Cc3ccccc3)c(=S)[nH]c2=O)c(OC)c1 do in these assays?
IL2 activator: -0.2; Epigenetic reg: 1.2%; PKM2 act: -4.9%; B2AR arrestin: -0.8%; PINK1 expr mod: 1.5%

What do the screens show for `COc1ccc(OC)c(N=Cc2c(O)n(Cc3ccccc3)c(=S)[nH]c2=O)c1`?
IL2 activator: 79.6*; Epigenetic reg: inconclusive; PKM2 act: -2.8%; B2AR arrestin: -0.5%; PINK1 expr mod: 35.5µM*
